Compounds with a hit are over-represented: about 6% of the library has one in this group of screens.
D1 PAM – human D1 dopamine receptor positive modulation; P21728; HEK293 TREx D1 cells, calcium flux, dopamine EC20 potentiation; potentiation, % at 10 µM; actives 0.036% (n = 360,000); in the data active means potentiation above about 30%; further: 0% is about no effect
Target sequence (P21728 whole entry, looked up): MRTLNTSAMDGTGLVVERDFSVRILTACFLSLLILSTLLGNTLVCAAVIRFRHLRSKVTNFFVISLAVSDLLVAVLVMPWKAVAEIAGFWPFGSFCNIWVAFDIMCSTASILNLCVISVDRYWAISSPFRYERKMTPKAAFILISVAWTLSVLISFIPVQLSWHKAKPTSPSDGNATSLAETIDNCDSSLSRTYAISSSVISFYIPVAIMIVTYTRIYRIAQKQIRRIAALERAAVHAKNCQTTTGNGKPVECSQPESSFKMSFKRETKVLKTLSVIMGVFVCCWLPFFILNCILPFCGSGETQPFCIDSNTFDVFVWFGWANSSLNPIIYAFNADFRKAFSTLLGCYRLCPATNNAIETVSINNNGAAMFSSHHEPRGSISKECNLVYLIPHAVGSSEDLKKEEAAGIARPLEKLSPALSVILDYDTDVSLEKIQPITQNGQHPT
D1 antag – human D1 dopamine receptor antagonism; P21728; HEK293 TREx D1 cells, calcium flux, dopamine EC80; hits give low values; activity change, negative = inhibition, % at 10 µM; actives 3.2% (n = 360,000); AID 504652; in the data active means activity change below about -30%; further: on the % scale 0 is the no-effect control and ±100 the full control effect
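Tetracycline-induced HEK293 Trex D1 cells, force-coupled to calcium, dye-loaded; compounds added and read 180 s, then EC80 dopamine added and calcium flux tracked kinetically another 180 s.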
D1 agonist – human D1 receptor agonism; P21728; actives 1% (n = 360,000); HEK293 T-REx D1 cells, calcium flux, agonist mode; activation, % at 2 µM; in the data active means activation above about 30%; further: 0% is about no effect
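Agonism was scored from calcium flux recorded over 180 s (1 read/s) after pintool compound addition, following a 10-cycle baseline. Cells were inducible force-coupled HEK293 TREx D1, plated overnight at 30 C and loaded with no-wash calcium dye.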
DRD3 antagonist – D3 dopamine receptor (human) antagonism; D3R cells, DiscoveRx beta-arrestin luminescence, antagonist mode; hits give low values; actives 2.5% (n = 360,000); AID 652054; max response, negative = inhibition, %; in the data active means max response below about -50%; inconclusive means no clear call, values can overlap the other calls; further: on the % scale 0 is the no-effect control and ±100 the full control effect
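Cells expressing the human receptor were seeded at 1500 cells/well, incubated overnight at 37 degrees C in 5% CO2, then exposed to library compounds with dopamine controls for 90 minutes at 37 degrees C before luminescent detection.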
D3 ag – activates the human D3 dopamine receptor; D3R DiscoveRx beta-arrestin cells, luminescence, 90 min; max activation, %; actives 0.58% (n = 410,000); AID 652048; in the data active means max activation above about 30%; further: 0% is about no effect
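Agonist-mode cell screen: cells plated at 1500/well and incubated overnight at 37 °C, then exposed to library compounds for 90 min at 37 °C. Detection reagent was added for 30–60 min at room temperature, and luminescence was read.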
Active calls of the source: *; ? = inconclusive; · = no result given; ! = a repeat was not active.

SMILES | D1 PAM | D1 antag | D1 agonist | DRD3 antagonist | D3 ag
Cc1ccc(Cl)cc1NC(=O)CCS(=O)(=O)c1ccc2c(c1)n(C)c(=O)c(=O)n2C | 0 | -35* | 2 | 15 | 1
CN(C)C(CNC(=O)CCNC(=O)c1ccc(Br)cc1)c1ccco1 (stereo not drawn) | -19 | -2 | -1 | 10 | -4
CNCCCOc1ccc(C(C)(C)c2ccccc2)cc1 | 4 | 7 | 53* | · | ·
O=C(/C=C/c1ccc(Cl)cc1Cl)NCCSCc1ccccc1 | -10 | -46* | 6 | 10 | -5
O=C(C1CCCN(Cc2ccccc2C(F)(F)F)C1)N1CCCCC1 (stereo not drawn) | -2 | -17 | 1 | -88* | 1
CC(=O)N1CCN(c2cc(-c3ccccc3)nc3cc(-c4cccc(Cl)c4)nn23)CC1 | · | · | · | 23 | 3
CC(NC(=O)Nc1nnc(C(F)(F)F)s1)(C(F)(F)F)C(F)(F)F | -8 | -29 | 41* | -23 | 2
CN(C)CCNC(=O)c1ccc2nc([C@@H]3O[C@H](CO)[C@H](O)[C@H](O)[C@H]3O)[nH]c2c1 | · | · | · | 18 | 0
Cc1ccc(OCC(=O)Nc2ccc(-c3nc4ccc(C)cc4o3)cc2)cc1 | -1 | -9 | -1 | · | 8
CN(Cc1nc(Cc2ccccc2F)no1)Cc1cccc2ncccc12 | -6 | -40* | 13 | 20 | 0
CSCSC1=C(C#N)C(c2ccc(Cl)cc2)C(C(C)=O)=C(C)N1 (stereo not drawn) | -13 | -31* | 5 | · | ·
CCOCCCNC(=O)C1CCN(Cc2ccc(OCc3ccccc3)c(OC)c2)CC1 | 2 | 4 | 5 | 4 | -3
COCOCCn1cc(CN2CCS(=O)(=O)N(Cc3ccc(-c4ccncc4)cc3)C(CC(C)C)C2=O)nn1 (stereo not drawn) | · | · | · | -7 | -1
Clc1ccccc1Cn1nnc(-c2ccccc2)n1 | -12 | -35* | 18 | -14 | -10
CC(=O)c1ccc(OC(=O)c2ccc(Br)o2)cc1 | -4 | -16 | 59* | 5 | 1
Cc1ccc(-c2c(C)n3c4c(=O)n(C)c(=O)n(C)c4nc3n2CCCO)cc1 | -3 | 3 | -1 | · | 37*
CCC(=O)N1c2nc(-c3ccco3)nn2C2(CCCCC2)[C@@H]2CCCC[C@@H]21 | -1 | -13 | -1 | · | -2
CSc1nc(N)nc(SCCS(=O)(=O)c2ccc(Cl)cc2)c1C#N | -9 | -31* | 3 | -15 | -16
Cc1ccc(N2CCN(S(=O)(=O)c3cccc4ccccc34)CC2)cc1Cl | 4 | -5 | 1 | · | -13
COc1ccc(C2=NS(=O)(=O)N(C)C(C(=O)Nc3ccc(OC)c(OC)c3)=C2)cc1 | -12 | -34* | 2 | -3 | 3
O=C(CNC(=O)c1ccc2n[nH]nc2c1)OC(C(=O)Nc1cc(C(F)(F)F)ccc1Cl)c1ccccc1 (stereo not drawn) | 13 | 3 | 3 | · | ·
CCOC(=O)c1ccc(NC(=O)Cn2nc(C)c3ccccc3c2=O)cc1 | 40* | -10 | 0 | 7 | 4
Cc1ccc2c(c1)N(C(=O)NC1CCCCC1)C(C)(C)CC2C (stereo not drawn) | 0 | 20 | 1 | 3 | -4
COc1ccc(N2CCN(CC(=O)Nc3ncc(C)s3)CC2)cc1 | 2 | 6 | 0 | 6 | 4
Cc1ccc(Cl)cc1NC(=O)c1cnn2c(C(F)F)cc(-c3ccccc3)nc12 | 1 | -8 | 6 | · | 3
SMILES | D1 PAM | D1 antag | D1 agonist | DRD3 antagonist | D3 ag
Cc1oc2c(C)c(O)ccc2c(=O)c1-c1cnn(-c2ccccc2)c1 | 2 | -37* | 1 | 6 | 9
COc1cccc(N2CCN(C(=O)c3cccc(S(=O)(=O)N4CCCC4)c3)CC2)c1 | · | · | · | 16 | 1
COc1cccc(CCN2CCC(CNS(=O)(=O)c3cc(-c4cc(C)no4)ccc3OC)CC2)c1 | -7 | -2 | 23 | -13 | -4
Cc1ccc(C(C)C)c(OCC(O)CN2CCN(c3ccccc3F)CC2)c1 (stereo not drawn) | -1 | -34* | 4 | · | 26
CCOC(=O)c1cc(-c2ccccc2)n(CCCC(=O)Nc2ccc(CC)cc2)c1C | -8 | -30 | 8 | · | 5
CC1Nc2ncnc(N3CCOCC3)c2N(Cc2ccc(Cl)cc2)C1=O (stereo not drawn) | -2 | 9 | 2 | ? | -3
COc1ccc(C2/C=C\CN(S(=O)(=O)c3ccc4ccccc4c3)CC(=O)N2Cc2ccc(F)cc2)cc1 (stereo not drawn) | 0 | -1 | 12 | 0 | 0
COc1cccc(-c2nc(SCC(=O)NC3CCCC3)c(-c3ccccc3)[nH]2)c1 | 1 | -8 | 1 | · | -9
COc1ccc(-c2cn3c(n2)sc2cc(C(=O)Nc4cccc(SC)c4)ccc23)cc1 | -1 | 0 | 1 | · | 77*
CCc1ccc(NC(=O)C2CCN(c3nc(-c4ccc(OC)cc4)no3)CC2)cc1 | -1 | -2 | 0 | · | 5
COc1cccc(N2CCN(c3ccc(N4C(=O)CCC4=O)cc3[N+](=O)[O-])CC2)c1 | -4 | -25 | 17 | -12 | -13
Cc1cccc(-c2nnc(-c3cccc(NC(=O)Cc4cccs4)c3)o2)c1 | 1 | -40* | 4 | 34 | 31*
CC(C)C(=O)Nc1nnc(S(=O)(=O)N2CCCCCC2)s1 | -1 | -32*! | 0 | 0 | -4
S=c1[nH]nc(Nc2cccc3ccccc23)s1 | 3 | -33* | 2 | -8 | 2
COc1cc(/C=C2\C(=N)N3N=CSC3=NC2=O)ccc1OS(=O)(=O)c1ccccc1[N+](=O)[O-] | -3 | -30* | 4 | 9 | 0
CC(C)C1C(=O)N(Cc2cn(Cc3ccco3)nn2)CCS(=O)(=O)N1Cc1ccc(-c2ccc(F)cc2)cc1 (stereo not drawn) | · | · | · | 3 | 3
CCCNC(=S)Nc1ccc(S(N)(=O)=O)cc1 | 8 | 4 | 0 | -16 | -3
OC(COc1ccc(Cl)cc1)CN1CCC(Cc2ccccc2)CC1 (stereo not drawn) | -7 | -24 | 19 | -76* | -11
C#CCOc1c(Cl)cc(/C=N/O)cc1OC | -1 | -62* | 0 | 6 | -3
COc1cc(Cc2cnc(N)nc2N)cc(OC)c1OC | 4 | -48*! | -1 | 33 | 0
COc1ccc(/C(O)=C2/C(=O)C(=O)N(Cc3cccnc3)C2c2ccncc2)cc1F (stereo not drawn) | -2 | -1 | 0 | -136* | -2
COc1ccc2cc3cc(C(=O)NCCN4CCc5ccccc5C4)oc3nc2c1 | -3 | -12 | 3 | ? | -13
CC(C)(C)c1ccc(C(=O)Nc2ccc(O)c3c(=O)cc(-c4ccccc4Cl)oc23)cc1 | -7 | -13 | 2 | 33 | 119*
O=C(NNC(=O)c1sc2cccc(Cl)c2c1Cl)NC1CCCCC1 | -5 | 6 | 2 | -74* | -18
O=C(c1cccc(F)c1)N1CCN(S(=O)(=O)c2ccccc2)CC1 | -9 | -8 | -1 | 3 | 1
Nc1ccc2c(c1)C(O)c1cccc(C(=O)O)c1-2 (stereo not drawn) | · | · | · | 7 | 3
Cc1ccc(CNC(=O)c2sc3nc(-c4ccccc4)cn3c2C)cc1 | -5 | -6 | 1 | · | -12
COc1ccc(NC(=O)/C(C#N)=C/c2ccc(OCc3cc(=O)n4nc(C)sc4n3)cc2)cc1 | 1 | -1 | 1 | · | -14
CC(=O)Nc1c(O)nc(SCc2ccccc2C#N)[nH]c1=O | -3 | 8 | 1 | -51* | 8
COc1ccc(C(=O)Nc2nc3ccc(OC)cc3s2)cc1 | -2 | -12 | 3 | 5 | 12
